Our source for the outcome and AC50 values is PubChem BioAssay (EPA / NIEHS).

Activity calls are given as the source filed them. The calls were made as follows: active = hit-call score of the fitted dose curve at least 0.9, where 1 is the maximum; inactive = score below 0.9.

What all share (conditions): mRNA level, 48 h; actives raise or lower the signal
Read-out in experiment [1]: Peroxisomal acyl-coenzyme A oxidase 1 (ACOX1) gene, ACOX1 (gene 51)
The experiment is described as follows: LTEA_HepaRG_ACOX1: Life Technologies and Expression Analysis (LTEA) Assay for Peroxisomal acyl-coenzyme A oxidase 1 (ACOX1) gene using HepaRG (AID 2283467). The method in brief: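 Human HepaRG hepatic cultures, 48 h treatment with test chemicals up to 100 uM. ACOX1 expression read by qRT-PCR relative to 0.5% DMSO vehicle.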

Read-out in experiment [2]: Alkaline Phosphatase, Placental (ALPP) gene, ALPP (gene 250)
The experiment is described as follows: LTEA_HepaRG_ALPP: Life Technologies and Expression Analysis (LTEA) Assay for Alkaline Phosphatase, Placental (ALPP) gene using HepaRG (AID 2283468). The method in brief: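 Expression of ALPP was quantified by qRT-PCR against three housekeeping genes in human HepaRG cultures treated for 48 h with an eight-point concentration series up to 100 uM. Activity in either direction was fitted relative to 0.5% DMSO.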

Read-out in experiment [3]: Bcl-2 (BAD) gene, BAD (gene 572)
The experiment is described as follows: LTEA_HepaRG_BAD: Life Technologies and Expression Analysis (LTEA) Assay for Bcl-2 (BAD) gene using HepaRG (AID 2283469). The method in brief: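 Activity values reflect up- or down-regulation of BAD mRNA in human HepaRG hepatic cells treated 48 h in serum-free medium, with eight-point half-log dosing capped at 100 uM and 0.5% DMSO vehicle.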

Read-out in experiment [4]: Bcl-2 (BAX) gene, BAX (gene 581)
The experiment is described as follows: LTEA_HepaRG_BAX: Life Technologies and Expression Analysis (LTEA) Assay for Bcl-2 (BAX) gene using HepaRG (AID 2283470). The method in brief: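 qRT-PCR read-out of BAX mRNA, normalized to three housekeeping genes, after 48 h chemical exposure of human HepaRG cells in serum-free induction medium; eight-point half-log series, top 100 uM, 0.5% DMSO vehicle; bidirectional fit versus DMSO.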

Read-out in experiment [5]: adenosine kinase (ADK) gene, ADK (gene 132)
The experiment is described as follows: LTEA_HepaRG_ADK: Life Technologies and Expression Analysis (LTEA) Assay for adenosine kinase (ADK) gene using HepaRG (AID 2283471). Put shortly: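 Differentiated HepaRG cells dosed 48 h in serum-free induction medium, 0.5% DMSO vehicle, eight half-log concentrations from 100 uM, in duplicate. ADK mRNA by TaqMan qRT-PCR normalised to ACTB, GAPDH, POLR2A; bidirectional fit versus DMSO.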

Read-out in experiment [6]: Alpha-fetoprotein (AFP) gene, AFP (gene 174)
In words: LTEA_HepaRG_AFP: Life Technologies and Expression Analysis (LTEA) Assay for Alpha-fetoprotein (AFP) gene using HepaRG (AID 2283472).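 As to AC50: AFP transcript by TaqMan qRT-PCR normalized to ACTB GAPDH and POLR2A.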 The method in brief: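 qRT-PCR (Fluidigm TaqMan) readout of AFP transcript, normalized to three housekeeping genes, fitted bidirectionally against 0.5% DMSO baseline. HepaRG cells received chemicals for 48 h in serum-free induction medium, top concentration 100 uM, half-log steps.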

Read-out in experiment [7]: BCL2L11 (gene 10018)
The experiment is described as follows: LTEA_HepaRG_BCL2L11: Life Technologies and Expression Analysis (LTEA) Assay for Bcl-2 (BCL2L11) gene using HepaRG (AID 2283473). The method in brief: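 Cells were plated, cultured 48 h, switched to serum-free induction medium, then dosed in duplicate for 48 h at eight half-log concentrations up to 100 uM. Lysates underwent RNA isolation and TaqMan qRT-PCR; gain or loss versus DMSO was fitted.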

Read-out in experiment [8]: Apolipoprotein A-V (APOA5) gene, APOA5 (gene 116519)
In words: LTEA_HepaRG_APOA5: Life Technologies and Expression Analysis (LTEA) Assay for Apolipoprotein A-V (APOA5) gene using HepaRG (AID 2283474). The method in brief:
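Human liver HepaRG cells are treated 48 h with test chemicals (100 uM top, half-log dilutions, 0.5% DMSO). APOA5 mRNA induction or loss is measured by qRT-PCR relative to vehicle.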

Read-out in experiment [9]: Apoptosis regulator Bcl-2 (Homo sapiens) (UniProt P10415)
The experiment is described as follows: LTEA_HepaRG_BCL2: Life Technologies and Expression Analysis (LTEA) Assay for Bcl-2 gene using HepaRG (AID 2283475). The method in brief: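 qRT-PCR read-out (Fluidigm TaqMan) of BCL2 transcript, normalised to three housekeeping genes, after 48 h chemical exposure of HepaRG cells; 8-point half-log series, top 100 uM, 0.5% DMSO vehicle. Gain or loss of signal fitted relative to DMSO baseline.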

Read-out in experiment [10]: Bcl-2 (BID) gene, BID (gene 637)
The experiment is described as follows: LTEA_HepaRG_BID: Life Technologies and Expression Analysis (LTEA) Assay for Bcl-2 (BID) gene using HepaRG (AID 2283476). Put shortly: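 HepaRG, 48 h exposure, 8-pt half-log series, top 100 uM, 0.5% DMSO vehicle, duplicates. Readout: BID mRNA by TaqMan qRT-PCR; housekeeping-normalized; bidirectional curve fit vs DMSO baseline.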

Read-out in experiment [11]: Caspase-3 (Homo sapiens) (UniProt P42574)
The experiment is described as follows: LTEA_HepaRG_CASP3: Life Technologies and Expression Analysis (LTEA) Assay for cysteine-aspartic acid protease (CASP3) using HepaRG (AID 2283477). The method in brief:
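In HepaRG liver cells dosed for 48 h at up to 100 uM (eight-point, duplicate), CASP3 expression changes are scored by qRT-PCR. Activity is fitted in both directions with 0.5% DMSO as baseline.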

Read-out in experiment [12]: Cytochrome P450 (CYP24A1), CYP24A1 (gene 1591)
In words: LTEA_HepaRG_CYP24A1: Life Technologies and Expression Analysis (LTEA) Assay for Cytochrome P450 (CYP24A1) using HepaRG (AID 2283478). Put shortly: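 Human liver HepaRG cultures receive each chemical for 48 h across an eight-point half-log series topping at 100 uM in 0.5% DMSO. Induction or suppression of CYP24A1 mRNA is scored relative to vehicle after housekeeping-gene normalization.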

Read-out in experiment [13]: Cytochrome P450 (CYP1A2), CYP1A2 (gene 1544)
The experiment is described as follows: LTEA_HepaRG_CYP1A2: Life Technologies and Expression Analysis (LTEA) Assay for Cytochrome P450 (CYP1A2) using HepaRG (AID 2283479).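 As to AC50: TaqMan qRT-PCR transcript level normalized to ACTB GAPDH and POLR2A.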 Put shortly: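 Assesses CYP1A2 mRNA in human HepaRG liver cells after 48 h chemical exposure at up to 100 uM. Values come from qRT-PCR with bidirectional curve fitting relative to DMSO.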

Read-out in experiment [14]: cysteine-aspartic acid protease (CASP8), CASP8 (gene 841)
In words: LTEA_HepaRG_CASP8: Life Technologies and Expression Analysis (LTEA) Assay for cysteine-aspartic acid protease (CASP8) using HepaRG (AID 2283480). Put shortly: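 Concentration-response in duplicate up to 100 uM (half-log steps, 0.5% DMSO) on differentiated HepaRG cultures for 48 h. Expression change of CASP8 mRNA is determined by TaqMan qRT-PCR with housekeeping-gene normalization.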

Read-out in experiment [15]: Cytochrome P450 2C19 (Homo sapiens) (UniProt P33261)
In words: LTEA_HepaRG_CYP2C19: Life Technologies and Expression Analysis (LTEA) Assay for CYP2C19 using HepaRG (AID 2283482). Put shortly:
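Human HepaRG liver cells received test chemicals for 48 h (highest 100 uM, half-log dilutions in 0.5% DMSO). CYP2C19 mRNA induction or loss is read by multiplexed qRT-PCR and fitted in both directions versus vehicle.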

Read-out in experiment [16]: CYP2C8 (gene 1558)
The experiment is described as follows: LTEA_HepaRG_CYP2C8: Life Technologies and Expression Analysis (LTEA) Assay for CYP2C8 using HepaRG (AID 2283483). Put shortly:
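This is a transcriptional endpoint in HepaRG cultures: 48 h exposure, highest concentration 100 uM. CYP2C8 mRNA is quantified by TaqMan qRT-PCR.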

Read-out in experiment [17]: CYP2C9 (gene 1559)
The experiment is described as follows: LTEA_HepaRG_CYP2C9: Life Technologies and Expression Analysis (LTEA) Assay for CYP2C9 using HepaRG (AID 2283484). The method in brief:
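Eight-point concentration-response (highest 100 uM, half-log dilutions) in HepaRG cells for 48 h; CYP2C9 expression by qRT-PCR normalized to ACTB, GAPDH, POLR2A. Bidirectional fit, DMSO baseline.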

Read-out in experiment [18]: CYP2E1 (gene 1571)
The experiment is described as follows: LTEA_HepaRG_CYP2E1: Life Technologies and Expression Analysis (LTEA) Assay for CYP2E1 using HepaRG (AID 2283485). Put shortly: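 CYP2E1 transcript was measured by TaqMan qRT-PCR in human HepaRG cultures after 48 h chemical exposure (top 100 uM, half-log steps, 0.5% DMSO vehicle). Housekeeping-gene normalization; gain or loss fitted relative to DMSO baseline.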

Read-out in experiment [19]: CYP4A11 (gene 1579)
The experiment is described as follows: LTEA_HepaRG_CYP4A11: Life Technologies and Expression Analysis (LTEA) Assay for CYP4A11 using HepaRG (AID 2283486). The method in brief: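 Readout is CYP4A11 mRNA induction or suppression (qRT-PCR, ACTB/GAPDH/POLR2A normalization) in human HepaRG cells after 48 h chemical treatment, concentrations to 100 uM in 0.5% DMSO, fitted bidirectionally against vehicle.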

Read-out in experiment [20]: Cytochrome P450 (CYP2B6), CYP2B6 (gene 1555)
The experiment is described as follows: LTEA_HepaRG_CYP2B6: Life Technologies and Expression Analysis (LTEA) Assay for Cytochrome P450 (CYP2B6) using HepaRG (AID 2283481). The method in brief:
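Using 48 h treatment of HepaRG cells in serum-free induction medium, concentrations spanned half-log steps from 100 uM in 0.5% DMSO vehicle. CYP2B6 mRNA induction or loss is scored by qRT-PCR against DMSO.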

Cytochrome P450 2C19 (Homo sapiens), sequence (P33261 whole entry, looked up): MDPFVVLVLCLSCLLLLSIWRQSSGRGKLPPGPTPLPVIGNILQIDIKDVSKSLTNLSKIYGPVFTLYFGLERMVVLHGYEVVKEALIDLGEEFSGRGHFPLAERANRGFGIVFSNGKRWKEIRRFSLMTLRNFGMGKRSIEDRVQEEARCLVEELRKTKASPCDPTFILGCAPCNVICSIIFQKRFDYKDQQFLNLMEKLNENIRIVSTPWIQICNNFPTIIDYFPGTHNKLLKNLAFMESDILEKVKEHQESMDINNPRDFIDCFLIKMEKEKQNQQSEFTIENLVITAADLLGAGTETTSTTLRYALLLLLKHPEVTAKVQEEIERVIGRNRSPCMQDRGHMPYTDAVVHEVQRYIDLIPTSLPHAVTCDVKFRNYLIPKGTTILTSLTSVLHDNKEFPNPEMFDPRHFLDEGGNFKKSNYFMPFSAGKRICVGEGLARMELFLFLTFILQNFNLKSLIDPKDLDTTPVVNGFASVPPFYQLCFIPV
Caspase-3 (Homo sapiens), sequence (P42574 whole entry, looked up): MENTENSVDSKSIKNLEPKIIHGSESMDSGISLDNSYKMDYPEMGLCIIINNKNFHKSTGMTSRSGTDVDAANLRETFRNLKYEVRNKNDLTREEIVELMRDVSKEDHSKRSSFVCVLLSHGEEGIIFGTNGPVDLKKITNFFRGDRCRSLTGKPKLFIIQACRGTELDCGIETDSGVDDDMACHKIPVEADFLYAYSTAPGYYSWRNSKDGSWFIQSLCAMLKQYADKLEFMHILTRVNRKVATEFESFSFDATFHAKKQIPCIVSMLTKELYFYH
Apoptosis regulator Bcl-2 (Homo sapiens), sequence (P10415 whole entry, looked up): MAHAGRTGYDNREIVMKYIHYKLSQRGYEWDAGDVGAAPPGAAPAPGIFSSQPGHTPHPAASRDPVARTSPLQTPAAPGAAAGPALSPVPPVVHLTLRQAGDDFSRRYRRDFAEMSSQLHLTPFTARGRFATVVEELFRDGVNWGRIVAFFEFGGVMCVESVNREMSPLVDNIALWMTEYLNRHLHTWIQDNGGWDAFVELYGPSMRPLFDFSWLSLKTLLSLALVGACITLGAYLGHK

As for `CC(N)=O`, the result in experiment [1], in [2], in experiment [3], in experiment [4], in [5] and in experiment [6] was inactive. In addition, the outcome in experiment [7], in [8], in experiment [9], in experiment [11], in [12] and in experiment [13] was inactive. The molecule was classed as inactive in [14], in [15], in experiment [16], in experiment [17], in [18] and in experiment [19]. In addition, in experiment [10], the AC50 (in general, the midpoint of the concentration-response curve, whichever way the signal moves) was 0.321 µM (active).
On to `CCCC(=O)O`, for which the result in experiment [1], in experiment [2], in [3], in experiment [4], in [5] and in experiment [6] was inactive. Further, the result in experiment [7], in experiment [8], in experiment [9], in experiment [10], in [11] and in experiment [12] was inactive. The call in experiment [13], in [14], in [15], in experiment [16], in [17] and in [18] was inactive. Besides, the outcome in [19] was inactive.
`CCC(C)N(C)C(=O)c1cc2ccccc2c(-c2ccccc2Cl)n1` (stereo not drawn): the result in [1], in [2], in experiment [3], in experiment [4], in experiment [5] and in [8] was inactive. The call in experiment [9], in experiment [10], in [11], in [12], in [14] and in experiment [17] was inactive. The concentration at half-maximal activity (AC50) in [6] is 31.8 µM (active); in [7] it was 31.8 µM (active); in experiment [13], 50.5 µM (active); in experiment [20], 1.38 µM (active); in [15], 4.31 µM (active); in [16] it was 1.77 µM (active). In addition, the AC50 in experiment [18] was 14.1 µM (active); in [19], 15.4 µM (active).
